Source: PubChem BioAssay (National Center for Advancing Translational Sciences (NCATS))
Compounds with a hit are over-represented: about 8.2% of the library has one in this group of screens.
SW480 rerep – DNA re-replication induction in SW480 cells | SW480 DNA re-replication, Hoechst DNA content imaging, 48 h | Potency, µM (doses to about 46.1 µM), without a hit: at the top dose re-replication activation, most hits filed as activators | 1.8% of 340,000 active | AID 624297; also: % of control where 0% means no effect; nearly all actives have a fitted effect of over 55% in size
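Per well, 250 cells were exposed to pinned compound for 48 hr. Nuclear DNA was visualised with Hoechst (40 min, 37 C) and total object intensity recorded by fluorescence scanning.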
KB-3-1 tox – KB-3-1 parental cell cytotoxicity. KB-3-1 viability, CellTiter-Glo ATP luminescence, 72 h. Potency, µM (titrated, usually from 46.1 µM), actives largely listed as cytotoxic. 1.4% of 400,000 active. AID 1347075; also: % is scaled to controls: 0 for no effect and ±100 for the full control effect; nearly all actives have a fitted effect of over 60% in size
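Luminescent ATP read-out (CellTiter-Glo) measures survival of drug-naive KB-3-1 cells after 72 h compound exposure at 37 °C. Titration series was screened from lowest to highest concentration, with DMSO vehicle plates as background controls.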
KB-V1 cytotox – KB-V1 MDR subline cytotoxicity. KB-V1 MDR cells viability, CellTiter-Glo, 72 h. Potency, µM (top dose mostly 46.1 µM), usual class: cytotoxic. 3.4% of 400,000 active. AID 1347076; also: % is scaled to controls: 0 for no effect and ±100 for the full control effect; nearly all actives have a fitted effect of over 60% in size
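qHTS viability screen in drug-selected KB-V1 MDR cells: 72 h compound treatment at 37 degrees C, ATP luminescence end point.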
ELG1 repair inh – ELG1-dependent DNA repair inhibition; AID 504467; 2.3% of 330,000 active; Potency, µM (doses to about 46.1 µM), for inactives: top-dose activity change, negative = inhibition, hits mostly inhibitors; HEK293T ELG1-luciferase reporter, luminescence, 16 h; DNA damage induced by 5-fluorouridine; also: % is scaled to controls: 0 for no effect and ±100 for the full control effect; nearly all actives have a fitted effect of over 55% in size
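DMSO vehicle served as the neutral condition. Each well held 2,000 cells given 5-fluorouridine plus compound; after 16 hr at 37 °C/5% CO2, ONE-Glo was added and luciferase measured 30 min later.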
MCF10A rereplic – DNA re-replication induction in MCF 10a cells. MCF 10A DNA re-replication, Hoechst nuclear intensity, 48 h. Potency, µM (titrated, usually from 46.1 µM), without a hit: top-dose activity, positive = re-replication, usual class: activators. 2.9% of 350,000 active. AID 624296; also: % of control where 0% means no effect; nearly all actives have a fitted effect of over 50% in size
Active calls of the source: *; i = inactive; ? = inconclusive; / = no result shown. Calls follow the shape of the dose curve; as a rule, active = well fitted curve in the direction sought with a large enough effect; inconclusive = small, poorly fitted or top-dose-only effect, or another doubt; inactive = no such curve, though single readings can be large; an effect the other way counts as inactive or inconclusive. Potency is read from the fitted curve at half-maximal effect.

SMILES	SW480 rerep	KB-3-1 tox	KB-V1 cytotox	ELG1 repair inh	MCF10A rereplic
O=[N+]([O-])c1cc(/C=N/O)ccc1N1CCCC1	11.6%	?	?	-21.4%	-7.2%
O=C1[C@@H]2CSCN2C(=O)CN1Cc1ccc(F)cc1	3.7%	i	i	12.3%	1.9%
Cc1ccc(NNC(=S)Nc2ccc(C(C)C)cc2)c(C)c1	6.3%	i	i	18.5%	7.31µM*
CCOC(=O)c1c(-c2ccc(OC)cc2)oc2ccc(OCc3ccc(Br)cc3)cc12	/	i	i	/	/
COc1cc(NC(=O)c2ccc3oc(=O)c(S(=O)(=O)c4ccccc4)cc3c2)cc(OC)c1	/	?	i	/	/
COc1cc(OC)c(C#N)c(S(=O)(=O)Cc2ccccc2)c1	-7.1%	i	i	-3.9%	2.3%
COc1ccc(Cn2c(C3CC3)nc3ccc(NC(=O)c4cccnc4)cc3c2=O)cc1	?	5.8µM*	?	-22.5%	1.3%
Cc1c(-c2nsc(NC(=O)c3ccc(Cl)cc3)n2)nnn1-c1ccc(C(C)C)cc1	/	i	i	/	/
CCC1(C)Cc2ccccc2-c2nc(NCCCO)n(-c3ccccc3)c(=O)c21 (stereo unspecified)	-0.5%	?	?	-16.9%	?
Cc1nc2ccccc2c(=O)n1/N=C/c1cc(Br)ccc1O	20.6µM*	?	?	?	3.5%
O=[N+]([O-])c1cccc(-c2ccc(C(=S)N3CCOCC3)o2)c1	-9.0%	?	?	?	-7.8%
Cc1ccccc1-c1nc2c3ccccc3nc(=S)n2[nH]1	14.8%	i	i	17.7%	7.31µM*
Oc1ccc(Cl)c(CN2CCN(c3ncc(Cc4ccccc4)cn3)CC2)c1	/	?	16.4µM*	/	/
Cn1ccnc1SCc1cc(=O)[nH]c2ccccc12	14.1%	i	i	1.8%	0.2%
CCN(CC)S(=O)(=O)c1cc(NC(=O)COc2ccc(C#N)cc2OC)ccc1C	/	i	?	13µM*	5.0%
COCCNC(=S)N1CCc2cc(OC)c(OC)cc2C1COc1ccc(F)cc1 (stereo unspecified)	15.5%	i	i	16.4µM*	1.1%
CN(Cc1c(C(=O)N/N=C/c2ccccc2O)nnn1-c1nonc1N)C1CCCCC1	/	18.4µM*	?	/	/
c1cncc(C2SCCCS2)c1	/	i	i	/	/
Cc1ccc(N(C)S(=O)(=O)c2cc(-c3cnc(C4CC4)o3)ccc2C)cc1	28.3%	?	i	16.4µM*	23.1µM*
O=C(c1ccc(F)cc1)C(CN1CCOCC1)c1ccccc1 (stereo unspecified)	?	?	?	?	5.17µM*
Cc1cccc(Nc2cc(C)c3c(O)cccc3n2)c1C	20.6µM*	?	i	-9.5%	?
Cc1cc(Br)ccc1NC(=O)c1ccccc1-c1ccccc1	27.1%	i	13µM*	-4.2%	-2.1%
Cc1ccc(NC(=O)CCNC(=O)c2ccc(Br)cc2)cc1S(=O)(=O)N1CCOCC1	1.2%	i	i	?	2.4%
CC1CCCN(C(=O)COC(=O)c2cc(Br)ccc2O)C1 (stereo unspecified)	1.1%	/	/	?	24.4%
Cc1ccc2oc(C(=O)NCc3ncc(C)[nH]3)c(C)c2c1	16.4µM*	10.3µM*	?	2.7%	?
SMILES	SW480 rerep	KB-3-1 tox	KB-V1 cytotox	ELG1 repair inh	MCF10A rereplic
CCOC(=O)Cc1csc(NC(=O)c2ccc(NC(C)=O)cc2)n1	-1.7%	i	i	12.1%	-4.0%
CN1CCN(C(=O)c2ccccc2NS(=O)(=O)c2ccc(F)cc2)CC1	-27.7%	i	i	14.8%	-4.8%
CCN=C(NS(=O)(=O)c1ccc(Br)cc1)c1ccc(Cl)cc1	-73.3%	i	?	-16.4%	1.84µM*
Cc1ccc(-n2ncc(C(=O)NCCN3CCOCC3)c2C2CCN(C(=O)OC(C)(C)C)CC2)c(C)c1	/	i	i	/	/
CC1(C(=O)NS(=O)(=O)c2ccccc2)CCN1C(=O)Cc1cccs1 (stereo unspecified)	/	i	i	/	/
NC(=S)NN=C1c2cc(S(=O)(=O)N3CCOCC3)ccc2-c2ccc(S(=O)(=O)N3CCOCC3)cc21	3.7%	i	i	?	14.9%
O=C(Cn1c(=O)oc2cc(S(=O)(=O)N3CCCCC3)ccc21)Nc1cccc(Cl)c1	/	i	i	/	/
Cc1cc(S(=O)(=O)N2CCOCC2)ccc1OCC(=O)NCCN1CCOCC1	-6.1%	i	i	-1.2%	-4.7%
O=C1C2CCCN2C(=O)N1CCCCN1CCN(c2cccc(Cl)c2)CC1 (stereo unspecified)	-703.2%	i	8.2µM*	-10.2%	?
Cc1cc(S(=O)(=O)Nc2cc3c(cc2NCc2ccccc2)n(C)c(=O)n3C)ccc1F	/	i	20.6µM*	/	/
Cc1ccc(NC(=S)NNC(=O)c2ccccc2OC(F)F)cc1	16.4µM*	i	?	0.7%	-4.4%
Cc1ccc(NC(=O)CCC(=O)NNC(=S)Nc2ccc(F)cc2)c(C)c1	-12.5%	?	?	12.6%	-21.1%
COc1ccccc1NC(=O)C(C)OC(=O)C1CCN(S(=O)(=O)c2ccc(C)c(C)c2)CC1 (stereo unspecified)	-1.9%	i	7.31µM*	-25.0%	15.4%
Cc1nc2sc(C(=O)N(C)Cc3ccccc3)c(NC(=O)c3ccccc3)c2c(C)c1Cl	/	i	i	/	/
COc1ccc(-c2nn(-c3ccccc3)cc2/C=C/C(=O)NCCCn2ccnc2)cc1OC	?	i	i	16.4µM*	?
CCN(CC(=O)Nc1cc(S(=O)(=O)N2CCOCC2)ccc1Cl)Cc1ccccc1	-15.2%	i	i	18.3µM*	?
CC(=O)c1ccc(S(=O)(=O)N2CCN(c3nn(C)c(=O)n(C)c3=O)CC2)cc1	-4.5%	i	i	9.1%	-2.2%
CCOc1cc(/C=N\NC(N)=O)cc(Br)c1OC(C)C	?	7.31µM*	11.6µM*	-11.6%	?
COc1ccc([N+](=O)[O-])cc1NC(=O)C(C)N(C)Cc1cccc(OC)c1OC (stereo unspecified)	17.0%	i	8.2µM*	9.2µM*	29.6%
CC(OC(=O)Cc1ccc(Cl)cc1)C(=O)NC1CCCCC1C (stereo unspecified)	-3.0%	i	i	17.6%	6.2%
CC(C)CN1CCN(CC#Cc2ccccc2)CC1CCO (stereo unspecified)	-21.7%	i	i	-9.7%	0.651µM*
CCc1cc2c(=O)c(-c3ccc4c(c3)OCO4)coc2c(CN(C)C)c1O	-4.4%	i	i	-14.8%	7.1%
Cc1sc2ncnc(N3CCN(S(=O)(=O)c4ccc(C(C)(C)C)cc4)CC3)c2c1C	-27.5%	20.6µM*	i	?	?
O=C(CSc1nnc2c(n1)[nH]c1ccc(F)cc12)NCc1ccc(F)cc1	1.7%	i	i	-0.2%	7.2%
